# Laboratory results from ChEMBL document CHEMBL3988442, “University of Dundee, Small-Polar-MMV Screening Library” (2021).
# For some assays here: Potency and affinity values are given separately.
# Columns and labels:
# Parameters in all cases: scale not given: direction of the effect not stated beside the values
# [1] = target: Protein translocase subunit SecA (Escherichia coli (strain K12)) (UniProt P10408); assay: Assay to Identify E. coli SecA ATPase Inhibitors; format: functional; settings: 30 µM
# Chain of Protein translocase subunit SecA (Escherichia coli (strain K12)) (P10408 whole entry): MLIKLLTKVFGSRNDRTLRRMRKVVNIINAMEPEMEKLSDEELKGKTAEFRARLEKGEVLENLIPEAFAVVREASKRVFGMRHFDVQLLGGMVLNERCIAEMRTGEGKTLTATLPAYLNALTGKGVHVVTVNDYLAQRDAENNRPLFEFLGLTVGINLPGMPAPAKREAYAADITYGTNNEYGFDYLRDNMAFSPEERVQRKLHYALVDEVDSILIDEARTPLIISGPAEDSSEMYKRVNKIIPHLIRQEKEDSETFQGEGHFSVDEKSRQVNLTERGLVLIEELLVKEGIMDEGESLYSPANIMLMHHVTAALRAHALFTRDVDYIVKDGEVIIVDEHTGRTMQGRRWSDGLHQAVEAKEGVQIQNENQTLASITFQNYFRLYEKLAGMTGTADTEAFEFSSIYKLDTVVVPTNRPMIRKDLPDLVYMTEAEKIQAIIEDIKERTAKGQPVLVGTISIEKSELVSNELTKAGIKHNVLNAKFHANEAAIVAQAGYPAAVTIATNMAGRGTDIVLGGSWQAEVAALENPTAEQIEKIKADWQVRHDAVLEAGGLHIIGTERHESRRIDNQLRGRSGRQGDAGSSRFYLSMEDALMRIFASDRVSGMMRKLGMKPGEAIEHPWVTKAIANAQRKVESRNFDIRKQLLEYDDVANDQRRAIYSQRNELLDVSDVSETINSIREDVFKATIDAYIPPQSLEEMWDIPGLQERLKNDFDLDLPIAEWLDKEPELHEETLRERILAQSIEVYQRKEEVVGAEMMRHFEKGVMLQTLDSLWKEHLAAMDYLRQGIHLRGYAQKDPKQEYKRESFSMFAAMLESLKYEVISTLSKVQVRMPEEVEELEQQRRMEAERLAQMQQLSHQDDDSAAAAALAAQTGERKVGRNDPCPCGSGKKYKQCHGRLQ
# [2] = target: T1, Ubiquitin-activating enzyme e1, putative (Leishmania donovani (strain BPK282A1)) (UniProt E9BSI1); assay: Leishmania donovani Ubiquitin Activating Enzyme (LdE1); format: functional; settings: 30 µM
# T1 sequence (whole entry): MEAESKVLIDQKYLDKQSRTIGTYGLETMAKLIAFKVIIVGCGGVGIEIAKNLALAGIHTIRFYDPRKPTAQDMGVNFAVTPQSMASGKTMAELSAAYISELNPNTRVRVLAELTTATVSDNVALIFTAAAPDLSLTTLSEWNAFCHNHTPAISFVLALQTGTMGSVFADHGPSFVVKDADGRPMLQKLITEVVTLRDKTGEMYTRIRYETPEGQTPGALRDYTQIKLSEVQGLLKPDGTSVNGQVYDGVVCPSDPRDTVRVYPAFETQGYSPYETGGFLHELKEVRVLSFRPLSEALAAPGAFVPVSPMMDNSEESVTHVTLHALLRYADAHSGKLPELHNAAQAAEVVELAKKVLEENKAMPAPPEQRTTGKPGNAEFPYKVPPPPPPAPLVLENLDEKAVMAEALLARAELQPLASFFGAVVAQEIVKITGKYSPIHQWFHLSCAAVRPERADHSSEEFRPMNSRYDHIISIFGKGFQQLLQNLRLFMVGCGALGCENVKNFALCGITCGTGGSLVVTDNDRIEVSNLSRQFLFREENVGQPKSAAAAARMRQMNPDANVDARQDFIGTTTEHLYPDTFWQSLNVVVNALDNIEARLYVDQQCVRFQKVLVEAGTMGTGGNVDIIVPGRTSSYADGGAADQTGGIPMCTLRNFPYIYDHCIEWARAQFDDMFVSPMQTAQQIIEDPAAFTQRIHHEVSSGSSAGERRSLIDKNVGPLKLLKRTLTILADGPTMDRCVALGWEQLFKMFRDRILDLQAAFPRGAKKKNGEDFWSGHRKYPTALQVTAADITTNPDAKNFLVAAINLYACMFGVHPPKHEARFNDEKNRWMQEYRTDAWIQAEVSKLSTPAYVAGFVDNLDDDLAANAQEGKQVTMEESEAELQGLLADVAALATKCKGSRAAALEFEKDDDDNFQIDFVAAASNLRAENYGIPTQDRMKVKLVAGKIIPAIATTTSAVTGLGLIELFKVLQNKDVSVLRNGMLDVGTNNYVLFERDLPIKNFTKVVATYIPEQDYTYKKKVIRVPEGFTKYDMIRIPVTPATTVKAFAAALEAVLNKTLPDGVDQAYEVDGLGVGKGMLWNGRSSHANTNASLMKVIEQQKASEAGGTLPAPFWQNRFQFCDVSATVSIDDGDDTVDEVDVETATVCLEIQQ
# [3] = target: AMP-activated protein kinase, AMPK (Homo sapiens) (UniProt P54646+O43741+P54619+Q9UGJ0+Q9Y478+Q13131+Q9UGI9); assay: AMP-dependent Kinase enzyme assay. An in vitro enzyme assay that detects ADP turnover that is directly proportional to AMPK activity. This uses naive AMPK that is activated during the assay with MK-8722; format: functional; settings: 30 µM
# [4] = target: Sialic acid-binding Ig-like lectin 9 (Homo sapiens) (UniProt Q9Y336); assay: Hs-Siglec9 ALPHAscreen SOP 20170721; settings: 10 µM
# Chain of Sialic acid-binding Ig-like lectin 9 (Homo sapiens) (Q9Y336 whole entry): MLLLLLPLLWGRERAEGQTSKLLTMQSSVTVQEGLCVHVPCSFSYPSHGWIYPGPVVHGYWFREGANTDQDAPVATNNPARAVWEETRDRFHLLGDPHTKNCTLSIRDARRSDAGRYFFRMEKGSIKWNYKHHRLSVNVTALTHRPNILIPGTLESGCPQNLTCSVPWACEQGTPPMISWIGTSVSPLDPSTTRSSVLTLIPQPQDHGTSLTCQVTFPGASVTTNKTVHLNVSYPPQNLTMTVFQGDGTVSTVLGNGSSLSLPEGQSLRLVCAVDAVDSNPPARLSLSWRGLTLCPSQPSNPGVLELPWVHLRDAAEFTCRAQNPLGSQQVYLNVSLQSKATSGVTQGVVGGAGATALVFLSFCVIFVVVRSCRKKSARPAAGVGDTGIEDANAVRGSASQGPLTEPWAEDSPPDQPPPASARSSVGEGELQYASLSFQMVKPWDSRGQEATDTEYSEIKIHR
# Trypanosoma cruzi = assay: Trypanosoma cruzi phosphomannomutase and mannose-1-phosphate guanylyltransferase assay; format: functional; settings: 10 µM
# [5] = target: T2, Arginase-2, mitochondrial (Homo sapiens) (UniProt P78540); assay: in vitro enzyme assay to detect the production of urea directly proportional to the activity of Arginase II; format: functional; settings: 33.3 µM; further: in the data most compounds retested in dose-response had high values
# T2 sequence (whole entry): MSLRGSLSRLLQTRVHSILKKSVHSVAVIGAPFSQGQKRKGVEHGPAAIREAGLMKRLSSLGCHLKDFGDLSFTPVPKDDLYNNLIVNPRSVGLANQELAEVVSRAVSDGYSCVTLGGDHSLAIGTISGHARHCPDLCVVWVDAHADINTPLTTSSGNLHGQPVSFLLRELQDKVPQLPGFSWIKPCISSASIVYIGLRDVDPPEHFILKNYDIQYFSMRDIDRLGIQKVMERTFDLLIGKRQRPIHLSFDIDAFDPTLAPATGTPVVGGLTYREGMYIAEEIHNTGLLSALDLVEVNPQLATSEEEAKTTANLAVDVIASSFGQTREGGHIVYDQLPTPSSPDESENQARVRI
# [6] = target: T3, Proteasome subunit beta (Trypanosoma cruzi) (UniProt O96673); assay: Trypanosoma cruzi proteasome chymotrypsin-like activity (TcProtChymo) assay.; further: in the data most compounds retested in dose-response had high values; format: functional; settings: 9.37 µM
# T3 sequence (whole entry): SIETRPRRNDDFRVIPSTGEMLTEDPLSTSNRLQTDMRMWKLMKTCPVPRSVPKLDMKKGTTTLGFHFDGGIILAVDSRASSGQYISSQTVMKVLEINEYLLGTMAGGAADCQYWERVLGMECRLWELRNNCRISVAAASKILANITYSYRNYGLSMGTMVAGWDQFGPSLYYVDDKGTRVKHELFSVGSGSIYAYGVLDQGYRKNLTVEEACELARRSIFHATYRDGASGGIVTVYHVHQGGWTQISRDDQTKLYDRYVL
# Homo sapiens = organism: Homo sapiens; assay: To identify inhibition of the IFN signalling (Jak-Stat) pathway via expression of an eGFP reporter gene under the control of an IFN-stimulated response element (ISRE) containing MxA promoter.; format: functional; settings: 30 µM
# [7] = target: T4, Tyrosyl-tRNA synthetase, putative (Trypanosoma cruzi (strain CL Brener)) (UniProt Q4DSP6); assay: Trypanosoma cruzi tyrosyl tRNA synthetase (TcYRS) _High Tyrosine SOP; format: functional; settings: 30 µM; further: in the data most compounds retested in dose-response had high values
# T4 sequence (whole entry): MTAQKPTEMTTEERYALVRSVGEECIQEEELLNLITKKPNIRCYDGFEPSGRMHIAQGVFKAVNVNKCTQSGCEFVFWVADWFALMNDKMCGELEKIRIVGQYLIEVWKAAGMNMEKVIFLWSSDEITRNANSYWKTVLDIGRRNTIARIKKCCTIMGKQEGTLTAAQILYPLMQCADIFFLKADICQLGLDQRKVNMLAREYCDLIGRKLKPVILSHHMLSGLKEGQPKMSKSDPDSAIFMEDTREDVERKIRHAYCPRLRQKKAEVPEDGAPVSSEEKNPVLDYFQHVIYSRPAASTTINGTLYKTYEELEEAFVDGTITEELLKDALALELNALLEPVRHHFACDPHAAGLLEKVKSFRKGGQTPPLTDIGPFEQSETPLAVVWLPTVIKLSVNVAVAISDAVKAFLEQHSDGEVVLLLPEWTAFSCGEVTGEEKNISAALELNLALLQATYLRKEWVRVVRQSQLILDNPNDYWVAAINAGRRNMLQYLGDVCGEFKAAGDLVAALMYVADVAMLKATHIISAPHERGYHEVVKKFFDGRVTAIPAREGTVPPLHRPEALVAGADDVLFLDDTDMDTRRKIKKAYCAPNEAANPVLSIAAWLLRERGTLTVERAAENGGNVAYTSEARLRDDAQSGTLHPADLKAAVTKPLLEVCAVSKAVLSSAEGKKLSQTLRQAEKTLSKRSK
# [8] = target: T4, Tyrosyl-tRNA synthetase, putative (Trypanosoma cruzi (strain CL Brener)); assay: Trypanosoma cruzi tyrosyl tRNA synthetase (TcYRS) SOP; format: functional; settings: 30 µM
# [9] = target: Chromo domain-containing protein 1 (Saccharomyces cerevisiae (strain ATCC 204508 / S288c) (Baker's yeast)) (UniProt P32657); assay: ScCHD-1 Enzyme Inhibition Assay; format: functional; settings: 30 µM; further: in the data most compounds retested in dose-response had high values
# Chain of Chromo domain-containing protein 1 (Saccharomyces cerevisiae (strain ATCC 204508 / S288c) (Baker's yeast)) (P32657 whole entry, the tested form may be a part): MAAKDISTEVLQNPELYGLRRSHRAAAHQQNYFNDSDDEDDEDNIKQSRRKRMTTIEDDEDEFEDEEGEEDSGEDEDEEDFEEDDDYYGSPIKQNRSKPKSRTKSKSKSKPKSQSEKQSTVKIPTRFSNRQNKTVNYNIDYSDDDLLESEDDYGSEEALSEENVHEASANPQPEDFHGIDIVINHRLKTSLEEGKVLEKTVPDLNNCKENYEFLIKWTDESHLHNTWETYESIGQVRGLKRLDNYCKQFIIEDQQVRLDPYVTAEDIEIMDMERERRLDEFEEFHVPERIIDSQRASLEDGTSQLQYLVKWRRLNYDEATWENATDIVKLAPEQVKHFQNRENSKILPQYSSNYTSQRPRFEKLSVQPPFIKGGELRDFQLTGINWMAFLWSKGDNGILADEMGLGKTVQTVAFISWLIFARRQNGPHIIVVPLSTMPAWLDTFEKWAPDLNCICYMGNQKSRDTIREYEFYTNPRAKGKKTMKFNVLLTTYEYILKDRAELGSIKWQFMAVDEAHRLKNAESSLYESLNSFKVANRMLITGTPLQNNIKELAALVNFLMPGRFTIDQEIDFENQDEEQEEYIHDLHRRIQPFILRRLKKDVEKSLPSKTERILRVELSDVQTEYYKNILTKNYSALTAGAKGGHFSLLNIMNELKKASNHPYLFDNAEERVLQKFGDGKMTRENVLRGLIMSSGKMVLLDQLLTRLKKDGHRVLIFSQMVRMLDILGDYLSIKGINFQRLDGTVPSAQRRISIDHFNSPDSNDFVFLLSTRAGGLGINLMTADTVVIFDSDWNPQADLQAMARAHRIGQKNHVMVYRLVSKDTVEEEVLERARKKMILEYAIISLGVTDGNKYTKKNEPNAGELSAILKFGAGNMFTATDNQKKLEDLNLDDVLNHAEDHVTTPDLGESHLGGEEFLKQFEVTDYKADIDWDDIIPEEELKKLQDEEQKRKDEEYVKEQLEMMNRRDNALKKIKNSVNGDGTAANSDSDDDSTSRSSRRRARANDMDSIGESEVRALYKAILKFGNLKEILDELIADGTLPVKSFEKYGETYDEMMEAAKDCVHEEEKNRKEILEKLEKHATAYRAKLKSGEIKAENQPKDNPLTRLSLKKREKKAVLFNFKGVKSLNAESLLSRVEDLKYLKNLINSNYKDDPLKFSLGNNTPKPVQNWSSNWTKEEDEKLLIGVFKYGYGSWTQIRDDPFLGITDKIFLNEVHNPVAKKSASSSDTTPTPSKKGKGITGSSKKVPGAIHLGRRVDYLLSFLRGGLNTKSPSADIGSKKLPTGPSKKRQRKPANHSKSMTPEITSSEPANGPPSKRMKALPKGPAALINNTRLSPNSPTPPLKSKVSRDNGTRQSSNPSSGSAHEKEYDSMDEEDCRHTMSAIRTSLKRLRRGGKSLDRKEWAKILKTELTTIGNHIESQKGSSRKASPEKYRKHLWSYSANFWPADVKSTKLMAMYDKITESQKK
Structure (SMILES),Percent Effect [1],Percent Effect [2],Percent Effect [3],Percent Effect [4],Percent Effect (Trypanosoma cruzi),Percent Effect [5],Percent Effect [6],Percent Effect (Homo sapiens),Percent Effect [7],Percent Effect [8],Percent Effect [9]
O=C(NCCc1c[nH]cn1)c1ccc2c(c1)C(=O)N(C1CC1)C2=O,-0.201%,1.33%,5.05%,2.3%,-8.64%,0.176%,11.7%,-8.34%,6.35%,7.69%,-4.66%
Cc1noc(NC(=O)c2ccc(C)c(F)c2)n1,-3.93%,20.2%,3.63%,-2.91%,4.63%,0%,11.7%,64%,9.36%,26.6%,-5.98%
CC(C)c1nnc2n1CCN(CCCS(=O)(=O)c1ccccc1)C2,-2.39%,7.79%,4.29%,7.26%,6.18%,-4.27%,7.94%,0.936%,1.94%,14.6%,-8.88%
CN(CCN1CCCCC1)C(=O)c1cc(CN2CCOCC2)on1,-2.82%,8.22%,-18.2%,-4.57%,2.74%,1.82%,21.8%,-8.25%,7.53%,20%,-3.28%
CN(Cc1nnc(C2CC2)n1C)C1CCN(CCc2cccs2)C1 (configuration not stated),-0.668%,5.48%,-3.64%,3.02%,8.33%,0%,15.5%,-8.16%,2.08%,6.17%,-3.22%
CC(C)Cc1noc(CN2CCN(C(=O)c3cccc(F)c3)CC2)n1,-4.75%,-2.74%,1.5%,5.59%,1.39%,0%,1.97%,0.357%,4.17%,1.24%,6.05%
CSCCCNC(=O)Nc1cccc(-c2nccn2C)c1,-3.41%,6.94%,-0.0628%,2.76%,-0.0972%,1.32%,16.8%,10.7%,1.05%,2.56%,-2.41%
O=C(CCc1nccs1)N1CCN(c2ncccn2)CC1,-10.4%,-7.79%,-1.74%,-4.24%,7.93%,-0.632%,9.3%,1.03%,5.71%,18.8%,-11%
O=C(NCc1cncc2c1CCN(Cc1cccs1)C2)C1CC1,1.73%,8%,3.65%,-13.1%,-9.65%,9.56%,21.2%,5.35%,5.32%,6.41%,0.102%
CCCc1n[nH]c(C2CN(C(=O)C3=COCCC3)CCO2)n1 (configuration not stated),-3.49%,2.63%,-0.787%,5.25%,2.52%,1.44%,-2.96%,2.6%,2.46%,1.24%,10.7%
Cn1ccnc1CN1CCN(Cc2ccccc2C#N)CC1,-5.61%,18.4%,-14.9%,6.65%,2.52%,-0.719%,6.34%,5.87%,12.3%,18.5%,-9.79%
CCSCCC(=O)Nc1ncn(Cc2cccnc2)n1,-2.86%,5.33%,-3.63%,8.4%,-5.16%,3.65%,17.8%,9.04%,4.92%,13.6%,-5.58%
Cc1csc(CNC(=O)NCCc2ccc3c(c2)OCCO3)n1,-5.64%,13%,-2.69%,-16.2%,7.93%,-3.58%,13.5%,8.98%,4.76%,23.5%,-17.6%
COc1c(C)cnc(CSc2nnc(C)s2)c1C,-4.15%,5.33%,-1.7%,12.8%,6.33%,8.33%,4.53%,6.59%,1.64%,6.17%,-14.7%
CC(C)(C)c1nc(CN2CCCC2CCc2ccccc2)no1 (configuration not stated),-4.12%,-2.6%,4.97%,-2.77%,-6.18%,-0.712%,-5.91%,27.2%,0.971%,-14.6%,1.21%
COc1cccc2cc(CNC(C)(C)C(=O)N3CCC(O)CC3)oc12,-4.3%,5.06%,-3.21%,-2.38%,7.08%,-0.76%,-6.14%,-31.3%,6.4%,3.8%,-3.05%
CN(CCCc1cnn(C)c1)C(=O)C1COc2ccccc2C1 (configuration not stated),0.742%,8.22%,1.84%,-1.88%,-1.37%,2.27%,20.6%,9.33%,2.15%,17.5%,-14.2%
O=C(CO)N1CCC(c2cncc(-c3cccc(Cl)c3)n2)CC1,-2.26%,-2.67%,27.8%,-7.86%,8.27%,138%,15.9%,6.85%,11.7%,16.7%,-5.15%
CCN1C[C@H]2CCN(C(C)=O)CC[C@H]2S1(=O)=O,-0.139%,9.33%,-6.04%,-0.534%,-5.7%,-5.81%,19.6%,1.4%,0%,5.13%,-7.45%
CCc1nc(C2CCCN2C(=O)CCNS(C)(=O)=O)no1 (configuration not stated),-2.77%,27%,-4.56%,-1.58%,3.25%,-2.03%,19%,21.8%,7.92%,23.2%,-6.19%
Cc1ncsc1C(=O)NC1CCN(CC(=O)N(C)C(C)(C)C#N)CC1,-9.21%,7.89%,-2.06%,0.841%,-1.77%,1.08%,-2.45%,23.3%,1.48%,-1.24%,2.71%
O=C(NCCc1cccc(F)c1)NCC(O)c1cccc(F)c1 (configuration not stated),-2.56%,5.41%,4.6%,6.95%,1.04%,1.6%,7.93%,10.8%,8.37%,23.5%,-3.01%
